The sample as a whole holds a higher share of hits than the screen did.
ClpP mod = qHTS Assay for Activators of ClpP; ATP-dependent Clp protease proteolytic subunit (Bacillus subtilis (strain 168)), P80244; purified B. subtilis ClpP, FRET peptide cleavage, 20 min; Potency, µM (titrated, usually from 57.5 µM), for inactives: top-dose activity change, negative = active; 1.9% of 340,000 active; AID 651965, 2013; active means well fitted falling curve with a large enough effect; inconclusive means small, poorly fitted or top-dose-only effect; inactive means no such curve, though single readings can be large or run the other way; further: potency means the concentration at half of the fitted maximal effect; the source files actives as falling curves though it sought activators and does not explain the sign; nearly all actives have a fitted effect of over 65% in size
Target sequence (P80244 whole entry, looked up): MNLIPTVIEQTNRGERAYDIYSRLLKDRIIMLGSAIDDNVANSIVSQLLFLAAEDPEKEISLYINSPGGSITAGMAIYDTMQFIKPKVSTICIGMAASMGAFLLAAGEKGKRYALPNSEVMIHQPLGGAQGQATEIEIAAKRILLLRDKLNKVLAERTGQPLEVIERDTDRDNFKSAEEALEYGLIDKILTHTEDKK
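Buffer: 100 mM Tris/HCl pH8, 100 mM KCl, 0.05% low protease BSA, 2.5% glycerol, 0.01% Tween-20. ClpP 10 microg/mL final; 20 min RT; delta FRET normalized to ADEP and DMSO controls.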
N370S GC mod = N370S glucocerebrosidase modulation, Gaucher chaperone candidate | 0.092% of 330,000 active | P04062 | Potency, µM (top dose mostly 59.4 µM), for inactives: top-dose activity change, negative = inhibition, hits mostly inhibitors | N370S GC spleen homogenate, 4MU-glucoside fluorescence;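 further: potency means the concentration at half of the fitted maximal effect; 0% = full enzyme activity and -100% = no enzyme basal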
GRP78 ERSR act = ER stress response induction in glioma; Potency, µM, for the others: at the highest dose activation, usual class: activators; AID 602332; U87-MG GRP78 promoter luciferase reporter, 16 h; 0.02% of 420,000 active; further: potency means the concentration at half of the fitted maximal effect; series mostly up to about 76 µM; % of control where 0% means no effect; nearly all actives have a fitted effect of over 35% in size
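Stably transfected U87-MG human glioma cells carrying a GRP78-based luminescent sensor were seeded at 1000 cells/well, pin-dosed with compounds and incubated 16 h. Luciferase reagent was then added, and end-point luminescence was read after 10 min at room temperature.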
Apoferritin bind = binds horse apoferritin like a general anesthetic; 0.074% of 350,000 active; apoferritin/1-aminoanthracene competitive binding, fluorescence; P02791; Potency, µM (series often up to 77.5 µM), for inactives: at the highest dose activity change, negative = displacement, most hits filed as inhibitors; further: potency means the concentration at half of the fitted maximal effect; on the % scale 0 is the no-effect control and ±100 the full control effect; nearly all actives have a fitted effect of over 20% in size
Target sequence (P02791 2-175 limits assumed): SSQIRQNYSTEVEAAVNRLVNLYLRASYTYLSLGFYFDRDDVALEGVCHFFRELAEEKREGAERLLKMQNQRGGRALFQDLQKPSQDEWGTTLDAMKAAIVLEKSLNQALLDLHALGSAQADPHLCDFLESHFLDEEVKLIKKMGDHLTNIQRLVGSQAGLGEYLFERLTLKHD
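Horse-spleen apoferritin (10 uM) in 50% saturated 1-aminoanthracene in PBS was incubated 10 min at room temperature with compound. Fluorescence (ex 380, em 535 nm) was normalized to free and bound 1-AMA, with concentration-response fitted by a four-parameter Hill equation.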
a7 integrin act = integrin-mediated muscular dystrophy alleviation activation; alpha7betagal myoblasts, beta-gal FDG fluorescence, 48 h; Potency, µM (doses to about 38.3 µM), without a hit: at the highest dose activation, hits mostly activators; 0.064% of 350,000 active;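 further: potency means the concentration at half of the fitted maximal effect; 100% = response of the positive control SU9516; nearly all actives have a fitted effect of over 60% in size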
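alpha7betagal+/- myoblasts (passage 13, 250/well) treated 48 h at 37C with compounds at 1:260 dilution of DMSO stock. Lysed, then beta-galactosidase activity read as FDG fluorescence (ex 480/em 540) after 30 min, with pre-read for autofluorescence.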
CBFb-RUNX1 inh = blocks binding between human CBF-beta and RUNX1. Q01196+Q13951. AlphaScreen CBFb-His/RUNX1-biotin binding, biochemical. Potency, µM (highest dose often 59.8 µM), without a hit: at the highest dose activity, negative = inhibition, most hits filed as inhibitors. 230,000 tested, under 10 active; further: % of control where 0% means no effect
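AlphaScreen binding: CBFb-His and RUNX1-biotin (30 nM each) preincubated 20 min, compound added for 15 min, then nickel and streptavidin beads for 90 min, all at room temperature. Disruption of the interaction by any mechanism counts as activity.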
An asterisk follows results filed as active; ? = inconclusive; · = no result given; [ ] = remark or other dose. Unless noted, the call rests on the fitted dose curve; in most records, active means well fitted curve in the direction sought with a large enough effect; inconclusive means small, poorly fitted or top-dose-only effect, or another doubt; inactive means no such curve, though single readings can be large; an effect the other way counts as inactive or inconclusive.

SMILES	ClpP mod	N370S GC mod	GRP78 ERSR act	Apoferritin bind	a7 integrin act	CBFb-RUNX1 inh
COc1cc2c(cc1NC(=O)Nc1ccccc1)oc1ccccc12	28µM*	15%	2%	3%	-2%	1%
CCOc1ccccc1CNC(=O)c1cn(C)c(=O)c2c1c1ccccc1n2C	11µM*	-11%	0%	0%	6%	-3%
Cc1ccc(C(=O)[C@H](C)CN2CCCCC2)cc1	·	·	-3%	·	·	·
COc1ccc(-c2cc(C)cc3c2OC(CNC(=O)/C=C/c2ccncc2)C3)nn1 (stereo not drawn)	·	·	-2%	·	·	·
COc1ccc(NC(=O)c2ccc3c(c2)c(C)c(C)n3Cc2ccc(F)cc2)cc1	?	·	-5%	43%	·	·
COC(=O)c1cc2ccccc2c(-c2c(OC)c(C(=O)OC)cc3ccccc23)c1OC	25µM*	-8%	-6%	-13%	-42%	-3%
OC1(c2cccnc2)CCN(Cc2ccc3c(c2)CN(Cc2cc(F)ccc2F)CCO3)CC1	·	·	-2%	·	·	·
CS(=O)(=O)N1CCCC(C(=O)c2cccc(Cl)c2)C1 (stereo not drawn)	1%	-9%	-3%	-24%	0%	4%
COc1ccc2oc(C(=O)OCC(=O)NC3CCS(=O)(=O)C3)c(C)c2c1 (stereo not drawn)	4%	·	-6%	·	-11%	·
N#Cc1nc(-c2cccc(Cl)c2)oc1NCc1cccnc1	2.2µM*	16%	3%	-10%	-1%[7.66 µM]	-8%
COC(=O)c1ccccc1NC(=O)Oc1ccc(C(C)C)cc1	32µM*	-12%	1%	?	16%	2%
CC(C)(C)n1ncc2c(=O)n(Cc3ccccc3-c3ccccc3)cnc21	·	·	0%	·	·	·
Cc1cc(C(=O)Nc2cccc3ccccc23)c(C)o1	·	-11%	2%	1%	7.9µM*	·
Cc1ccc(OCCC(=O)OCC(=O)NNC(=O)c2ccccc2)cc1	25µM*	-10%	-2%	·	21%	·
Cc1cnc2c(C)cccc2c1/C=C/c1ccc(N(C)C)cc1	1%	·	-4%	·	·	·
CCOC(=O)CSc1nc(-c2ccc3c(c2)OCO3)ccc1C#N	25µM*	?	0%	3%	15%	?
COc1cccc(CNc2ncnc3sc(C(=O)N4CCOCC4)c(C)c23)c1OC	·	·	-1%	·	·	·
O=C(NCCc1cccnc1)c1cnn(-c2ncc3c(n2)-c2ccccc2CC3)c1C1CC1	·	·	-1%	·	·	·
C/C(=N\OCC(=O)OC(C)C(=O)Nc1ccc(C(N)=O)cc1)c1ccc2c(c1)OCO2 (stereo not drawn)	-5%	-1%	-3%	-12%	4.5µM*	·
COC(=O)[C@@H]1CCCN1Cc1ccc2c(c1)CN(Cc1nccs1)CCO2	·	·	-6%	·	·	·
Cc1ccc(S(=O)(=O)Nc2ccc(Nc3nccn4c(-c5cccc(OC(F)(F)F)c5)cnc34)cc2)cc1	32µM*	·	11%	·	·	·
CCN(N=O)c1ccc(/C=C/c2ccnc3ccccc23)cc1	1%	·	-4%	·	·	·
CSc1ccccc1-c1nnc(-c2ccc(Cl)cc2Cl)o1	35µM*	9%	?	-12%	12%	2%
Nc1ccc2c(c1)[nH]c(=O)c1ccccc12	20µM*	·	-3%	·	-16%	·
CCc1ccc(NC(=O)CSc2nc(=O)n3cc(C)ccc3n2)cc1	25µM*	4%	-1%	·	2%	·
CC(C)(C)c1cc(NC(=O)COC(=O)c2nccnc2N)n(-c2ccccc2)n1	22µM*	?	1%	8%	5%	·
CN(C)c1ccc(/C=C/c2ccnc3ccccc23)cc1	1%	·	2%	·	·	·
